Measurements reported in PubChem BioAssay (Tox21).
“And” between values parts separate entries of the source, which are not always exact repeats. Equal entries are not always repeated. Results filed as inconclusive are left out. The source made the active and inactive calls. Unless noted, calls follow the shape of the dose curve; as a rule, active = well fitted curve in the direction sought with a large enough effect in the repeat runs; inconclusive = weak or mixed curves; inactive = no such curve, though single readings can be large; an effect the other way counts as inactive or inconclusive.

Key:
[1] = qHTS assay for small molecule agonists of the p53 signaling pathway (AID 651631; calls by dose curve; also: nearly all actives have a fitted effect of over 15% in size; also: potency is read from the fitted curve at half-maximal effect)
Summary of the method: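 Quantitative high-throughput format: 4,000 p53RE-bla HCT-116 cells/well, 5 h pre-incubation, 16 h compound exposure at 37 °C, 2 h room-temperature substrate step, fluorescence intensity measured.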

[2] = qHTS assay for small molecules that induce genotoxicity in human embryonic kidney cells expressing luciferase-tagged ATAD5 (AID 651632); also: nearly all actives have a fitted effect of over 15% in size
Summary of the method: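 Increased luciferase signal from ATAD5-tagged reporter cells indicates DNA-damage-driven ATAD5 induction. HEK293T cells are treated for 16 hr at 37C before detection with Amplite.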

[3] = qHTS assay for small molecules that induce genotoxicity in human embryonic kidney cells expressing luciferase-tagged ATAD5 - cell viability (AID 651634; calls by dose curve; also: nearly all actives have a fitted effect of over 25% in size; also: potency is read from the fitted curve at half-maximal effect)
Summary of the method: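 Cytotoxicity counterscreen in HEK293T cells bearing an ATAD5-luciferase reporter: live-cell protease activity measured by CellTiter-Fluor fluorescence after 15.5 hr compound exposure.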

[4] = qHTS assay for small molecule disruptors of the mitochondrial membrane potential - cell viability (AID 720634; calls by dose curve; also: nearly all actives have a fitted effect of over 20% in size; also: potency is read from the fitted curve at half-maximal effect)
Summary of the method: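 After overnight attachment at 37 C, HepG2 cells received compound or DMSO vehicle for 1 hr. Viability is then taken from ATP-driven luminescence following a 30 min room-temperature CellTiter-Glo step.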

[5] = qHTS assay to test for compound auto fluorescence at 590 nm (red) in HepG2 cells (AID 720674)
Summary of the method: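 1 hr compound incubation on HepG2 cells, 37 C, 5% CO2; plate read ex 540 nm / em 590 nm; intensities reported as Rose Bengal sodium equivalents.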

[6] = qHTS assay to test for compound auto fluorescence at 535 nm (green) in HepG2 cells (AID 720675)
[7] = qHTS assay to test for compound auto fluorescence at 590 nm (red) in HEK293 cells (AID 720679)
Summary of the method: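 Autofluorescence equivalency to Rose Bengal sodium, 540/590nm, in HEK293 cells exposed overnight to 23 nL compound per well.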

[8] = qHTS assay to test for compound auto fluorescence at 535 nm (green) in HEK293 cells (AID 720680)
[9] = qHTS assay to test for compound auto fluorescence at 460 nm (blue) in HEK293 cell free culture (AID 720681)
Summary of the method: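 Blue fluorescence (Ex 405/Em 460 nm, triamterene-equivalent) was read immediately after pin transfer of compound or DMSO into medium (DMEM, 10% FBS) without cells.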

[10] = qHTS assay to test for compound auto fluorescence at 535 nm (green) in HEK293 cell free culture (AID 720682)
Summary of the method: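 Measurement is a direct plate read of green fluorescence (485 nm in, 535 nm out) after compound addition to serum-supplemented DMEM lacking cells, with fluorescein used to express intensities.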

[11] = qHTS assay to test for compound auto fluorescence at 590 nm (red) in HEK293 cell free culture (AID 720683)
Summary of the method: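 Red-channel autofluorescence of compounds in culture medium (DMEM, 10% FBS), no cells, measured at 540/590 nm. Rose Bengal sodium is the reference fluorophore for equivalence.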

[12] = qHTS assay to test for compound auto fluorescence at 590 nm (red) in HepG2 cell free culture (AID 720684)
Summary of the method: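 Plate contents were MEM with 10% FBS plus test compound or DMSO, no cells. Fluorescence was recorded with 540 nm excitation and 590 nm emission.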

[13] = qHTS assay to test for compound auto fluorescence at 535 nm (green) in HepG2 cell free culture (AID 720686)
[14] = qHTS assay to test for compound auto fluorescence at 460 nm (blue) in HepG2 cells (AID 720687)
Summary of the method: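 Blue-channel autofluorescence (Ex/Em 405/460 nm, triamterene-equivalent) was measured after 1 hr compound exposure at 37 C, 5% CO2. Cells were HepG2, plated overnight at 37 C in MEM plus 10% FBS.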

[15] = molecular target: Glucocorticoid receptor (Homo sapiens) (UniProt P04150); experiment: qHTS assay to identify small molecule agonists of the glucocorticoid receptor (GR) signaling pathway (AID 720691; active = well fitted activation curve with a large enough effect in the signal ratio in the repeat runs, not every such curve was filed as active; the % refers to the signal ratio)
Chain of Glucocorticoid receptor (Homo sapiens) (P04150 whole entry, looked up): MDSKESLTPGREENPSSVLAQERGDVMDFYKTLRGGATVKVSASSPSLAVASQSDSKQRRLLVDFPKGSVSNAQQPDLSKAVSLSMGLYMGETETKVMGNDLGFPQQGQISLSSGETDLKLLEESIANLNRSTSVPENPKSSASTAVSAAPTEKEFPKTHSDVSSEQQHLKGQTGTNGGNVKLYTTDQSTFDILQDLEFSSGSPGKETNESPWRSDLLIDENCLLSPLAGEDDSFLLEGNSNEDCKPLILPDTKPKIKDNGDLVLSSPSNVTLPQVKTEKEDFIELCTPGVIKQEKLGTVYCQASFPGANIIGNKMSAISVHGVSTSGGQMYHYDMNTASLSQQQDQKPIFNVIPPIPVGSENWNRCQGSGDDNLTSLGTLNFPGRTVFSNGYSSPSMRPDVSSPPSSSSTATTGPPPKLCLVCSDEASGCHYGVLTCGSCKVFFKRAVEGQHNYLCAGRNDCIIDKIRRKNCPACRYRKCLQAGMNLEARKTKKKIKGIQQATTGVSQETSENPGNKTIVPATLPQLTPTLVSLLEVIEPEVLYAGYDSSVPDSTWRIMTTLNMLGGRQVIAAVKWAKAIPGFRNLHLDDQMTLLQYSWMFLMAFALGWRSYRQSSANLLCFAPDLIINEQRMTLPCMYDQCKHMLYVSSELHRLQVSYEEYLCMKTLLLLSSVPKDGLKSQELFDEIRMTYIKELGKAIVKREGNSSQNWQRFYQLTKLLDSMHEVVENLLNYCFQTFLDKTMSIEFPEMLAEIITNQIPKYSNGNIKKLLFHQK
Summary of the method: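 Agonist mode in a HeLa line carrying a GRE-controlled beta-lactamase reporter. Compounds act for 18 h at 37 C before a 2 h room-temperature FRET substrate step and fluorescence reading.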

[16] = qHTS assay for small molecule agonists of the p53 signaling pathway - cell viability (AID 651633; calls by dose curve; also: nearly all actives have a fitted effect of over 30% in size; also: potency is read from the fitted curve at half-maximal effect)
Summary of the method: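 Viability counter-read: CellTiter-Glo luminescence (30 min, room temperature) in the same p53RE-bla plates. These plates had been exposed to compounds for 16 h at 37 C.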

[17] = qHTS assay for small molecule disruptors of the mitochondrial membrane potential (AID 720635); also: potency is read from the fitted curve at half-maximal effect
Summary of the method: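 Mitochondrial membrane potential tracked with Mito-MPS dye, red aggregates (ex 540/em 590 nm) against green monomers (ex 490/em 535 nm). Compound treatment 1 hr at 37C, dye 30 min in HepG2.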

[18] = qHTS assay to test for compound auto fluorescence at 460 nm (blue) in HEK293 cells (AID 720678)
Summary of the method: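 Auto fluorescence in the blue band was quantified as triamterene equivalency. HEK293 cells were seeded at 2,000/well, dosed after a 4-5 hr attachment, and kept overnight at 37C before the 405/460 nm reading.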

[19] = qHTS assay to test for compound auto fluorescence at 460 nm (blue) in HepG2 cell free culture (AID 720685)
Summary of the method: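 Compound (23 nL) or DMSO pinned into cell-free MEM with 10% FBS; blue fluorescence read at 405/460 nm excitation/emission, expressed as auto-fluorescence equivalency to triamterene.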

[20] = molecular target: Glucocorticoid receptor (Homo sapiens) (UniProt P04150); experiment: qHTS assay to identify small molecule antagonists of the glucocorticoid receptor (GR) signaling pathway (AID 720692; active = well fitted inhibition curve with a large enough effect in the signal ratio in the repeat runs, not every such curve was filed as active; the % refers to the signal ratio)
Summary of the method: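 Cells plated, rested 4 h at 37 C/5% CO2; compounds in DMSO pin-transferred; dexamethasone added to 5 nM final; 18 h at 37 C; B/G FRET substrate added, 2 h room temperature; fluorescence measured.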

Measured: Potency

C=C(CC)C(=O)c1ccc(OCC(=O)O)c(Cl)c1Cl
active: [1] 11.9 µM and 9.62 µM
inactive: [2] | [3] | [4] | [5] | [6] | [7] | [8] | [9] | [10] | [11] | [12] | [13] | [14] | [15]

COc1cccc(OC)c1C(=O)O
inactive: [1] | [16] | [3] | [4] | [17] | [5] | [18] | [7] | [8] | [9] | [10] | [11] | [12] | [19] | [13] | [14] | [15] | [20]

CC1(C)CC(O)CC(C)(C)N1
inactive: [1] | [2] | [16] | [3] | [6] | [18] | [7] | [8] | [9] | [10] | [11] | [19] | [14] | [15] | [20]

C[C@@H](O)[C@H](N)C(=O)O
inactive: [1] | [2] | [16] | [3] | [17] | [18] | [7] | [9] | [10] | [11] | [12] | [19] | [13] | [14] | [15] | [20]

OC[C@H]1O[C@H](O[C@H]2O[C@H](CO)[C@@H](O)[C@H](O)[C@H]2O)[C@H](O)[C@@H](O)[C@@H]1O
inactive: [1] | [16] | [3] | [4] | [5] | [6] | [18] | [7] | [8] | [9] | [10] | [12] | [19] | [13] | [14] | [15] | [20]

Oc1c(I)cc(Cl)c2cccnc12
active: [1] 29.8 µM | [16] 16.8 µM and 19.3 µM | [17] 48.5 µM
inactive: [2] | [4] | [5] | [6] | [18] | [7] | [8] | [9] | [10] | [11] | [19] | [13]

O=C(/C=C/c1ccccc1)OC/C=C/c1ccccc1
inactive: [1] | [16] | [3] | [4] | [5] | [6] | [18] | [7] | [8] | [9] | [10] | [11] | [12] | [19] | [14] | [15] | [20]

C=Cc1ccccc1C=C
inactive: [1] | [16] | [3] | [4] | [5] | [6] | [18] | [7] | [8] | [9] | [10] | [11] | [12] | [19] | [13] | [15] | [20]

CCOC(=O)NNc1ccc(N(CC)CC(C)O)nn1 (stereo unspecified)
inactive: [1] | [2] | [16] | [3] | [4] | [18] | [7] | [8] | [9] | [10] | [12] | [13] | [14]

C#C[C@]1(OC(C)=O)CC[C@H]2[C@@H]3CCC4=C/C(=N/O)CC[C@@H]4[C@H]3CC[C@@]21CC
active: [1] 33.5 µM | [3] 18.8 µM | [4] 10.6 µM
inactive: [2] | [5] | [6] | [18] | [7] | [8] | [10] | [11] | [12] | [19] | [13] | [14]

CCCCOC(=O)CO
inactive: [1] | [16] | [3] | [4] | [17] | [5] | [6] | [18] | [7] | [9] | [10] | [11] | [19] | [13] | [15] | [20]

Nc1ccc(NCCO)c([N+](=O)[O-])c1
inactive: [1] | [2] | [16] | [4] | [5] | [6] | [7] | [8] | [9] | [10] | [12] | [13] | [14] | [15] | [20]
active: [17] 15.4 µM

Cc1cc(C)c(/C=C2\C(=O)Nc3ccccc32)[nH]1
active: [16] 2.66 µM | [17] 10.6 µM
inactive: [2] | [3] | [4] | [5] | [18] | [7] | [8] | [9] | [10] | [11] | [12] | [19] | [14]

Oc1ccccc1O
inactive: [2] | [3] | [4] | [17] | [5] | [6] | [18] | [7] | [8] | [9] | [10] | [11] | [12] | [19] | [13] | [15]
active: [16] 43.8 µM and 30.6 µM

CCCCCCCCCCCC(=O)OCC(C)OC(=O)CCCCC(=O)O (stereo unspecified)
inactive: [2] | [16] | [3] | [4] | [17] | [5] | [18] | [7] | [8] | [9] | [10] | [11] | [12] | [19] | [14] | [15]

CCCC[P+](C)(CCCC)CCCC
inactive: [2] | [16] | [3] | [4] | [6] | [18] | [7] | [8] | [9] | [10] | [11] | [12] | [19] | [13] | [14] | [15]
active: [17] 13.9 µM

CC(C)(C)c1csc(-c2cc3cc(OCc4ccccc4CC(=O)O)ccc3o2)n1
active: [16] 15.4 µM | [3] 24.3 µM | [4] 61.1 µM | [17] 4.86 µM
inactive: [2] | [6] | [18] | [7] | [8] | [9] | [10] | [11] | [12] | [19] | [13] | [14]
